Counter-ions that a name gives are not always drawn.
How the values were obtained:
Assay in all cases: Euclidean distance of Cell Painting phenotypic profile (signed KS, 77 features) to DMSO centroid (dimensionless distance); 5 or 10 uM (library dependent); higher = stronger phenotypic change vs DMSO (phenoactivity)
Settings in all cases: 48 h
786-O = test system: 786-O
In short: (§1)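 Library compounds were applied at 10 or 5 uM, depending on the library, with 0.1% DMSO final, for 48 h to five cancer lines and a healthy fibroblast line. After staining, cells were imaged confocally at 20X across 9 fields per well, and Harmony extracted 77 features, each scored as a signed Kolmogorov-Smirnov statistic against vehicle wells on the same plate. Phenoactivity is the Euclidean distance between each profile and the median vehicle profile, with profiles first plate-position corrected, correlation-weighted and averaged over replicates at the top dose.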

A549 = test system: A549
In short: as §1

DU145 = test system: DU145
In short: as §1

FB = test system: FB
In short: as §1

HEPG2 = test system: HEPG2
In short: as §1

OVCAR4 = test system: OVCAR4
In short: as §1

| Structure (SMILES) | Euclidean distance (786-O) | Euclidean distance (A549) | Euclidean distance (DU145) | Euclidean distance (FB) | Euclidean distance (HEPG2) | Euclidean distance (OVCAR4) |
| --- | --- | --- | --- | --- | --- | --- |
| CC(O)Cn1cnc2c1c(=O)n(C)c(=O)n2C (centres undefined) [Proxyphylline] | 1.48 | 0.998 | 0.788 | 0.934 | 0.686 | 1.03 |
| CCOc1cc2ncc(C#N)c(Nc3ccc(OCc4ccccn4)c(Cl)c3)c2cc1NC(=O)/C=C/CN(C)C [Neratinib (HKI-272)] | 2.26 | 2.39 | 2.02 | 4.01 | 0.96 | 2.16 |
| COc1cc(OC)cc(N(CCNC(C)C)c2ccc3ncc(-c4cnn(C)c4)nc3c2)c1 | 3.65 | 3.46 | 2.34 | 4.29 | 3.36 | 3.1 |
| Cc1ccc(C(=O)c2ccc(CC(=O)O)n2C)cc1 [Tolmetin] | 1.07 | 0.65 | 0.844 | 1.14 | 0.964 | 0.922 |
| OCCN1CCN(CCCN2c3ccccc3Sc3ccc(Cl)cc32)CC1 [Perphenazine] | 1.95 | 2.47 | 1.77 | 2.8 | 2.4 | 2.19 |
| CO[C@H]1/C=C\C=C(/C)C(=O)NC2=CC(=O)C(NCCN(C)C)=C(C[C@@H](C)C[C@H](OC)[C@H](O)[C@@H](C)/C=C(\C)[C@@H]1OC(N)=O)C2=O | 2.76 | 2.89 | 4.03 | 3.32 | 3.56 | 2.71 |
| O=C(c1ccc(Nc2nccc(-c3cc4ccccc4s3)n2)cc1)N1CCC(N2CCCC2)CC1 [IKK-16 (IKK Inhibitor VII)] | 3.91 | 4.2 | 3.04 | 4.35 | 4.29 | 4.4 |
| CN(C)C(=O)COC(=O)Cc1ccc(OC(=O)c2ccc(NC(=N)N)cc2)cc1 [Camostat Mesilate] | 1.16 | 0.62 | 1.08 | 0.645 | 0.823 | 1.71 |
| CC[C@H]1OC(=O)[C@H](C)[C@@H](O[C@H]2C[C@@](C)(OC)[C@@H](O)[C@H](C)O2)[C@H](C)[C@@H](O[C@@H]2O[C@H](C)C[C@H](N(C)C)[C@H]2O)[C@](C)(OC)C[C@@H](C)C(=O)[C@H](C)[C@@H](O)[C@]1(C)O [Clarithromycin] | 0.952 | 0.722 | 0.938 | 0.905 | 0.629 | 0.909 |
| Cc1nc(Nc2ncc(C(=O)Nc3c(C)cccc3Cl)s2)cc(N2CCN(CCO)CC2)n1 [Dasatinib] | 3.15 | 3.53 | 4.42 | 3.41 | 2.2 | 3.92 |
| C#Cc1cccc(Nc2ncnc3cc4c(cc23)OCCOCCOCCO4)c1 [Icotinib] | 1.83 | 1.46 | 1.62 | 1.18 | 1.35 | 1.32 |
| C[C@]12CCCN1CC1=NNC(=O)c3cc(F)cc4[nH]c2c1c34 [Pamiparib (BGB-290)] | 1.52 | 1.68 | 1.44 | 1.48 | 2.36 | 1.71 |
| CC(C)[C@H](N)C(=O)OCCOCn1cnc2c(=O)nc(N)[nH]c21 [Valaciclovir HCl] | 1.18 | 1.31 | 2.3 | 0.774 | 1.28 | 1.37 |
| CCOC(=O)c1c(CSc2ccccc2)n(C)c2cc(Br)c(O)c(CN(C)C)c12 [Arbidol HCl] | 1.37 | 1.41 | 2.16 | 1.38 | 1.34 | 1.63 |
| Nc1cc(C(F)(F)F)c(-c2nc(N3CCOCC3)nc(N3CCOCC3)n2)cn1 [Bimiralisib (PQR309)] | 2.95 | 2.83 | 1.83 | 4.83 | 2.44 | 2.86 |
| O=C(O)COCCN1CCN([C@H](c2ccccc2)c2ccc(Cl)cc2)CC1 [Levocetirizine Dihydrochloride] | 0.875 | 1.39 | 0.783 | 1.09 | 0.867 | 1.4 |
| COc1ccc(-c2cc(=O)c3c(OC)c(OC)c(OC)c(OC)c3o2)cc1OC [Nobiletin] | 0.695 | 0.706 | 1 | 0.95 | 1.47 | 0.897 |
| CCOC(=O)CCNc1cc(N2CCc3ccccc3CC2)nc(-c2ccccn2)n1 | 2 | 2.58 | 2.35 | 2.56 | 2.41 | 1.95 |
| COCCNCCc1cccc(Nc2ncc3c(n2)-c2ccccc2[C@H](c2ccccc2F)C3)c1 [Derazantinib(ARQ-087)] | 6.37 | 4.25 | 5.6 | 3.69 | 4.56 | 4 |
| CC1(C)CC(=O)c2c(C(F)(F)F)nn(-c3ccc(C(N)=O)c(N[C@H]4CC[C@H](O)CC4)c3)c2C1 | 3.06 | 2.99 | 3.09 | 3.59 | 3.83 | 2.73 |
| O=C1NCCc2[nH]c(-c3ccncc3)cc21 | 3.08 | 0.97 | 1.24 | 3.06 | 2.81 | 3.15 |
| O=C1OC(OC(=O)c2cccnc2Nc2cccc(C(F)(F)F)c2)c2ccccc21 (centres undefined) [Talniflumate] | 0.81 | 0.859 | 0.922 | 0.783 | 0.818 | 1 |
| CN(CCOc1ccc(CC2SC(=O)NC2=O)cc1)c1ccccn1 (centres undefined) [Rosiglitazone HCl] | 1.13 | 1.65 | 1.31 | 1.07 | 2.06 | 1.27 |
| C[C@@H](NCCCc1cccc(C(F)(F)F)c1)c1cccc2ccccc12 [Cinacalcet HCl] | 1.32 | 1.57 | 1.89 | 1.06 | 1.85 | 1.42 |
